What was measured:
[1] = target: T1, Aspartate--tRNA(Asp/Asn) ligase (Mycobacterium tuberculosis (strain ATCC 25618 / H37Rv)) (UniProt P9WFW3); test: Assay for Asp RNA synthetase-1 from Mycobacterium tuberculosis; format: functional; parameters: scale not given: direction of the effect not stated beside the values; conditions: 30 µM; also: in the data most compounds retested in dose-response had high values
T1 sequence (whole entry): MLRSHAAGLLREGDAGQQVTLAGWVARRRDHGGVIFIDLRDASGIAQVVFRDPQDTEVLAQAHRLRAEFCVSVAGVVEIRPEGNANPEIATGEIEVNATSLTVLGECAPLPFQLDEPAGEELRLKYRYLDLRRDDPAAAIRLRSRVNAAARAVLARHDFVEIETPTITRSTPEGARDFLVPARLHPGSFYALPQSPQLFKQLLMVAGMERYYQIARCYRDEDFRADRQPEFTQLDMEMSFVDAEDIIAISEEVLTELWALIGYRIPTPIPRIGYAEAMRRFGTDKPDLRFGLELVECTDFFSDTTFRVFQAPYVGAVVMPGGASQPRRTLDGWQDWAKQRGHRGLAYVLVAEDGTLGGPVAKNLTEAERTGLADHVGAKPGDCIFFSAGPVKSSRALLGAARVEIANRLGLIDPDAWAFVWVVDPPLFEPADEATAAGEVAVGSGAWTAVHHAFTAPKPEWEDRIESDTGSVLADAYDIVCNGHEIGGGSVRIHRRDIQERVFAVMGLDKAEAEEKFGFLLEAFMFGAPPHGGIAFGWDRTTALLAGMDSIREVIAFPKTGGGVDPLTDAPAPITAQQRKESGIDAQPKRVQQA

[2] = target: Shiga toxin 2 (Escherichia coli O157:H7) (UniProt P09385+P09386); test: E. coli 0.157:H7 Shiga Toxin SOP - stx2 screening assay; format: functional; parameters: scale not given: direction of the effect not stated beside the values; conditions: 30 µM

SMILES | Percent Effect [1] | Percent Effect [2]
O=C(NCC1(N2CCOCC2)CCSC1)Nc1ccc(F)cc1 (centres undefined) | 2% | -8.73%
Cc1cncc(C(=O)N2Cc3ccccc3C3(CCN(C)CC3)C2)c1 | -2.03% | -1.24%
Cn1cnnc1C1CCCN(C(=O)c2cnc3ccccc3n2)C1 (centres undefined) | -1.76% | 36.5%
OC(CN(Cc1ccccc1)Cc1ccncc1)c1cccs1 (centres undefined) | -1.23% | 4.51%
c1cc(OCc2ccc3c(c2)OCO3)ccc1CNC1CC1 | -1.47% | -108%
CN1CCCN(C(=O)c2ccc3c(c2)nc(N2CCOCC2)n3C)CC1 | -3.09% | -5.95%
O=C(NCCNc1ncccn1)N1CCN(Cc2cccnc2)CC1 | 6.28% | -6.42%
O=C(NCCOCC(F)(F)F)c1ccc(-c2ccco2)[nH]c1=O | 0.409% | 20.7%
CN(C(=O)NCc1ccncc1)C1CCN(c2ccccc2)C1=O (centres undefined) | -3.08% | -7.78%
COc1c(CNCCNC(=O)c2ccc(C)cc2)c(C)nn1C | -4.08% | -32.3%
CN(Cc1cccc(F)c1)C1CCN(CCc2ccccn2)CC1 | -3.32% | -8.85%
CC(C(=O)NCCOc1ccc2c(c1)OCO2)n1cncn1 (centres undefined) | -7.68% | -4.93%
O=C(c1cccs1)N1CCC2(C1)c1ccccc1S(=O)(=O)N2CC1CC1 (centres undefined) | -6.49% | 6.62%
O=C(c1ccncc1)N1CCC2(CC1)CC(Oc1cccnc1)CO2 (centres undefined) | 4.1% | 12.2%
CCc1ccc(O)c(C(=O)NC2CCN(Cc3ccncc3)CC2)c1 | -4.26% | -67.7%
c1ncn(CC2CN(Cc3noc(C4CC4)n3)CCO2)n1 (centres undefined) | 0.367% | -20.8%
Cc1ccc(C(=O)NCCS(C)(=O)=O)c(=O)[nH]1 | -3.5% | -4.7%
CCOCC(=O)NC1(c2cccc(Br)c2)CC1 | 1.26% | -5.68%
O=C(CCc1cscn1)N1CCCC1c1noc(C2CC2)n1 (centres undefined) | -1.43% | 22.4%
CCc1ccc(CN2C[C@@H]3OCCN(c4ccnc(N(C)C)n4)[C@@H]3C2)o1 | -6.22% | -25.6%
CC(C)NC(=O)N1CCC(n2ccc(C(F)(F)F)n2)CC1 | -2.88% | -0.886%
Cc1ccc(CN2CCc3ncnc(C4CC4)c3CC2)s1 | 9.9% | -8.76%
Cn1cc(CNCCOc2ccc(F)c(F)c2)c(-c2cccnc2)n1 | 7.32% | -38.1%
Cc1cccnc1CNCC1(O)CCCN(Cc2ccc(F)cc2)C1=O (centres undefined) | 0.386% | 4.74%
Cc1cc(C2CCCN(C(=O)c3ccc(C)[nH]c3=O)C2)n[nH]1 (centres undefined) | -1% | 3.9%
CCOCC1CN(Cc2ccc(OC)cc2)Cc2nn(C)cc21 (centres undefined) | 11.4% | -5.58%
O=C(CC1CCCC1)NCCn1ccc(-c2ccccn2)n1 | -4.3% | -5.4%
